Calls of active or inactive are those of the source. Unless noted, no rule for the calls is given here.

Results on nine compounds are retold here after PubChem BioAssay.

A short description of test [1]: compounds binding Alexa647 anti-His antibody – biochemical, small-molecule microarray, 635 nm fluorescence, artefact control for SMM control protein annotation, primary screen (AID 1128).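 Also: score merges feature fluorescence with signal-to-noise for each printed compound spot.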 Conditions: higher = more signal.
Test [2] relates to Human papillomavirus type 1a E7 protein (residues 1-88). Nature of the test: HPV1a E7 small-molecule binders, primary screen, biochemical, small-molecule microarray, residues 1-88, 635 nm (AID 1129). Conditions: small-molecule microarray binding, fluorescence 635 nm; higher = more signal.
In test [3] the target is Focal adhesion kinase 1 (Homo sapiens) (UniProt Q05397). Nature of the test: PTK2 protein binding on printed compound slides – biochemical, small-molecule microarray, 635/667 nm fluorescence, BSA, DTT, primary screen (AID 1130).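 Also: composite of spot emission at 667 nm and signal to noise over triplicate slides.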 Conditions: 635 nm fluorescence, higher = more signal.
For test [4], the system named is Fibrinogen (Alexa647-labelled). Nature of the test: Alexa647-fibrinogen binding to printed small molecules – biochemical, small-molecule microarray, 635/667 nm fluorescence, artefact control for SMM control-protein annotation, profiling panel (AID 1131).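 Also: z-score merges 667 nm fluorescence with per-spot signal-to-noise over triplicate slides.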 The following applies: fibrinogen-A647 binding fluorescence, higher = more signal.
In test [5] the target is Follistatin (Homo sapiens) (UniProt P19883). Nature of the test: FST protein binding to printed compounds – biochemical, small-molecule microarray, 635/667 nm fluorescence, primary screen (AID 1132). The following applies: 635 nm fluorescence, higher = more signal.
Test [6] addresses Fibroblast growth factor 2 (Homo sapiens) (UniProt P09038). Nature of the test: basic fibroblast growth factor binding to printed compounds – biochemical, small-molecule microarray, 635/667 nm fluorescence, primary screen (AID 1133). The following applies: FGF2, fluorescence 635/667, higher = more signal.
Test [7] can be described thus: JC-1 mitochondrial potential readout, lung cancer cells – cell-based, A549, JC-1 fluorescence, basal, 24 h, 100 nL, profiling panel (AID 1138).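 Also: A549 lung adenocarcinoma cells under basal conditions with no added stimulus; test concentration not given here.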 Conditions: higher = more signal.
Another test concerns Lefty1. Nature of the test: Lefty1 protein binding to printed compounds – biochemical, small-molecule microarray, 635/667 nm fluorescence, primary screen (AID 1139). Conditions: fluorescence 635/667, higher = more signal.
The test system of test [8] is wheat germ agglutinin (Triticum aestivum), Alexa647-labelled. Nature of the test: Alexa647-WGA lectin binding to printed small molecules – biochemical, small-molecule microarray, 635/667 nm fluorescence, artefact control for SMM control-protein annotation, profiling panel (AID 1140).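 Also: score merges 667 nm feature emission with signal to noise over triplicate slides.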 The following applies: WGA-A647 binding, 635 nm fluorescence, higher = more signal.
The target in test [9] is Luciferin 4-monooxygenase (Photinus pyralis) (UniProt P08659). Nature of the test: inhibition of purified Photinus pyralis luciferase – biochemical, luminescence, purified enzyme, 2006 set, primary screen (AID 1141).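 Also: cell-free assay with purified firefly luciferase at 100 ng per well in PBS; test concentration not given here.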 Conditions: purified firefly luciferase, SteadyGlo luminescence, 30 min; higher = more signal, called active from +8 up or from −8 down.
Test [10] concerns Wnt5a (protein binding on small-molecule microarray). Nature of the test: small molecules binding Wnt5a protein – biophysical, small-molecule microarray, 635/667 nm fluorescence, primary screen (AID 1142).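 Also: fluorescence read at 667 nm with signal to noise per printed feature.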 The following applies: 635 nm fluorescence, higher = more signal.
Test [11] in a line: ATP-based viability of Huh7 replicon cells – cell-based, CellTiter-Glo luminescence, basal, 48 h, cytotoxicity control for HCV replication inhibitor project, primary screen (AID 1143).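 Also: Huh7 hepatoma cells carrying a hepatitis C replication reporter with no stimulus; test concentration not given here.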 The following applies: higher = more signal, called active from +8 up or from −8 down.
Test [12] in a line: Pseudomonas biofilm growth suppression – PAO1 strain, BacTiter-Glo luminescence, LB-PBS, primary screen (AID 1144). Conditions: P. aeruginosa PAO1 biofilm, 12 h, higher = more signal.
Test [13] is described as follows: basal CRE-LacZ reporter activity in PC12 – cell-based, unstimulated, primary screen (AID 1145). Conditions: no forskolin, luminescence, 4.5 h, higher = more signal, called active from +8 up or from −8 down.
Test [14] in a line: forskolin-driven CRE-LacZ activity in PC12 – cell-based, CRE-LacZ reporter, forskolin-stimulated, primary screen (AID 1146).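 Also: PC12 cells with 6xCRE LacZ reporter stimulated by forskolin 10 µM; beta-galactosidase reporter signal reflecting CREB driven transcription.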 The following applies: luminescence, 4.5 h, higher = more signal, called active from +8 up or from −8 down.
The target of test [15] is Streptavidin (Streptomyces avidinii) (UniProt P22629). Nature of the test: compounds binding control protein streptavidin – biophysical, small-molecule microarray, 635/667 nm fluorescence, artefact control for SMM compound annotation, primary screen (AID 1147).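 Also: signal reflects streptavidin binding to arrayed compounds as a control protein.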 Conditions: higher = more signal.
A short description of test [16]: probe aInhba binding on compound microarray – biochemical, small-molecule microarray, 635/667 nm fluorescence, primary screen (AID 1148).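 Also: score merges 667nm spot fluorescence with signal-to-noise for antibody binding to printed compounds.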 The following applies: higher = more signal.
Test [17] concerns the target Torsin-1A (Homo sapiens) (UniProt O14656). Nature of the test: TOR1A wild-type binding on microarray – cell lysate, small-molecule microarray, lysate, 635/667 nm, primary screen (AID 1149). Conditions: COS7 hTOR1A-WT lysate, 635 nm fluorescence, higher = more signal.
Test [18] has the same target. Nature of the test: torsin A mutant lysate binding on microarrays – cell lysate, small-molecule microarray, COS7 lysate, 635/667 nm fluorescence, primary screen (AID 1150).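 Also: score pools 667 nm emission and signal to noise measuring lysate protein binding.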 The following applies: COS7 hTOR1A mutant lysate, 635 nm fluorescence, higher = more signal.
In test [19] the test system is Sonic hedgehog protein (Shh). Nature of the test: Sonic hedgehog microarray binding compounds – biochemical, small-molecule microarray, 635/667 nm fluorescence, primary screen (AID 1151).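 Also: Shh protein binding to compounds spotted on small-molecule microarray slides; score combines spot fluorescence intensity with signal-to-noise across triplicate slides.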 Conditions: 635 nm fluorescence, higher = more signal.

Sequence of Luciferin 4-monooxygenase (Photinus pyralis) (P08659 whole entry, looked up): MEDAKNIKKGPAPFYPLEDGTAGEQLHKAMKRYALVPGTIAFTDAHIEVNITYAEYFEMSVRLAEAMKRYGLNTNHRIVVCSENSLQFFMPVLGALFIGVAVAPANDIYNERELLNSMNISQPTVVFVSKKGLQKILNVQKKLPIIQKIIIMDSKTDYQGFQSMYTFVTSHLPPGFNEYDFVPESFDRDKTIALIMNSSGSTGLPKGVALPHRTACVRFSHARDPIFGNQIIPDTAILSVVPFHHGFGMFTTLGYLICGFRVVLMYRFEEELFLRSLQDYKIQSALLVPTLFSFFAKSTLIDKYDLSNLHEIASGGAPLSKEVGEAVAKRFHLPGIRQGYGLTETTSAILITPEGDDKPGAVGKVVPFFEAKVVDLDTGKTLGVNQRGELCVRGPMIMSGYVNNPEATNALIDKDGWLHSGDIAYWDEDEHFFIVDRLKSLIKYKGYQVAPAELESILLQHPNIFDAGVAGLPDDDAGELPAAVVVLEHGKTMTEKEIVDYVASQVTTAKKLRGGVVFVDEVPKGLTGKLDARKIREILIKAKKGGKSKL
Sequence of Torsin-1A (Homo sapiens) (O14656 whole entry, looked up): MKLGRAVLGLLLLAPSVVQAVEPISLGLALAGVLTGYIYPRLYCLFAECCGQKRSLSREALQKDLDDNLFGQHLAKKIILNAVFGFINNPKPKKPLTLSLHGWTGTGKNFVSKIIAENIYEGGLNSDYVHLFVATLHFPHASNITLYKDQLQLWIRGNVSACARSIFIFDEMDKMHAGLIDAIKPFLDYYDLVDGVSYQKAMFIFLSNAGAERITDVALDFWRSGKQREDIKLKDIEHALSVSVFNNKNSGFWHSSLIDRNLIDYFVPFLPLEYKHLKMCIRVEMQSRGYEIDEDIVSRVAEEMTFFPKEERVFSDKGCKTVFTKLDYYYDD
Sequence of Fibroblast growth factor 2 (Homo sapiens) (P09038 whole entry, looked up): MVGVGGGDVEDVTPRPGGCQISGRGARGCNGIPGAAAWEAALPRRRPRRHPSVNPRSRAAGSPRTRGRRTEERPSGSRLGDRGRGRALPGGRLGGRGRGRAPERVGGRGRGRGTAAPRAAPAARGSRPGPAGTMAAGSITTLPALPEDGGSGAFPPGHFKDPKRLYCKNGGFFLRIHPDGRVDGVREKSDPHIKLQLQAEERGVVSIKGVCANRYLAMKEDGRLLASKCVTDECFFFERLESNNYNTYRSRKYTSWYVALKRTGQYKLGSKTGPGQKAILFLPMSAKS
Sequence of Streptavidin (Streptomyces avidinii) (P22629 whole entry, looked up): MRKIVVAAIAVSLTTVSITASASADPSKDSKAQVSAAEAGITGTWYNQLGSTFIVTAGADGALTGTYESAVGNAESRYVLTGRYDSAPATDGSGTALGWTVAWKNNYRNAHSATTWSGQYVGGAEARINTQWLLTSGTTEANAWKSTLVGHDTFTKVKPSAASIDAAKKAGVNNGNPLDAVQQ
Sequence of Focal adhesion kinase 1 (Homo sapiens) (Q05397 whole entry, looked up): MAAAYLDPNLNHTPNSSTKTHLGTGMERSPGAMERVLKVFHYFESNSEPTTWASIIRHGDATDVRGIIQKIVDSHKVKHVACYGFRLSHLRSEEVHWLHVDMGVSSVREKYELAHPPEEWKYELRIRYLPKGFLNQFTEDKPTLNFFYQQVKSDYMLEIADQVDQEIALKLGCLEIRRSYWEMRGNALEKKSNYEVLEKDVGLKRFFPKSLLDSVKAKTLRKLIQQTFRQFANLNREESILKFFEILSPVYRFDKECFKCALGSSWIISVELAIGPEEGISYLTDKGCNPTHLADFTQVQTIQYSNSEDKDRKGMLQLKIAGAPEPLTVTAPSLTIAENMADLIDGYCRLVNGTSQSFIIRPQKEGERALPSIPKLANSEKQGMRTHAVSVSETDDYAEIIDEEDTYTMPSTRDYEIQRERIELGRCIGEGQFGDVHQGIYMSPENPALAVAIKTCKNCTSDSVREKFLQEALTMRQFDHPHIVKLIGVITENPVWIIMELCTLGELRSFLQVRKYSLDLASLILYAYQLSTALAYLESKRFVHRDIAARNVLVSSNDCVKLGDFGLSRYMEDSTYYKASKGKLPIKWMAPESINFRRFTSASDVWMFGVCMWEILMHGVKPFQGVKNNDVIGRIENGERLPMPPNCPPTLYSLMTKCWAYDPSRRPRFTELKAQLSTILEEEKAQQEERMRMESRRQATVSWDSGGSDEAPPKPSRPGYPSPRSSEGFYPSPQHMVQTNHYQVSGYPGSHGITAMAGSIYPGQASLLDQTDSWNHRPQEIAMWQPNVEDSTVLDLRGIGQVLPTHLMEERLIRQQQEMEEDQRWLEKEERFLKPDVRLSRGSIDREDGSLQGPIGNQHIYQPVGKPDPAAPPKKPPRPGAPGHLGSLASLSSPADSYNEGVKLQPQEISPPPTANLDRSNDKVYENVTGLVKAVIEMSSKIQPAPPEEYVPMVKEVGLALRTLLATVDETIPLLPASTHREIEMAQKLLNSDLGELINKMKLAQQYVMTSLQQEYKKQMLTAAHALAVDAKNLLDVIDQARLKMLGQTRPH
Sequence of Follistatin (Homo sapiens) (P19883 whole entry, looked up): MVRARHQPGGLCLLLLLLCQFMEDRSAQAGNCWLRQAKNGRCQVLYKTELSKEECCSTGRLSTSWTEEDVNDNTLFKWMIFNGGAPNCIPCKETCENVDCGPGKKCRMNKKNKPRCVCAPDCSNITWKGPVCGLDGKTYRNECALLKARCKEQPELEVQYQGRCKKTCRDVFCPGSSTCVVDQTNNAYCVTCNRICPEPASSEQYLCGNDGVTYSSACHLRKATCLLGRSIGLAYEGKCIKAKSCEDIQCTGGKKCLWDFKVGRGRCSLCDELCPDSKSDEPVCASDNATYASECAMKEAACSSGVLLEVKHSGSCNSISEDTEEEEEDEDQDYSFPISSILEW

With `C=C(/C(=C/C[C@@H](OC(C)=O)c1cccc(OCCO)c1)c1cc(C(=O)OC)ccc1OC)C(C)C`, the composite z-score is -0.422 in test [1]; 0.238 in test [2]; 0.543 in [3]; -0.75 in test [4]; 1.12 in test [5]; 1.39 in test [6]. Also, the composite z-score was 1.16 with Lefty1; 0.743 in [8]; 0.148 in test [10]; -0.19 in [15]; -0.152 in test [16]; 0.875 with Torsin-1A (Homo sapiens) [17]. The composite z-score was 1.36 in the test with Torsin-1A (Homo sapiens) [18] and 1.73 in test [19]. Further, the z-score in [7] is 0.834; in [9], 0.0406 (inactive); in test [11], -1.38 (inactive); in [12] it was -0.251 (inactive); in [13], 3.49 (inactive); in test [14], 0.32 (inactive).
With `COc1ccc([Si](C)(C)[C@@H]2[C@@H](CCO)O[C@]3(C(=O)N(Cc4ccc(N5CCCCC5=O)cc4)c4ccccc43)[C@H]2C)cc1`, the composite z-score in test [1] was 2.21; in [2] it was 1.14; in [3], -0.0284; in [4] it was 0.842; in test [5], 1.07; in test [6] it was 1.1. Moreover, the composite z-score in the test on Lefty1 is 0.572; in test [8], 0.916; in test [10], 0.123; in test [15], 0.269; in test [16], -0.0471; with Torsin-1A (Homo sapiens) [17], 0.0458. Also, the composite z-score is 0.342 with Torsin-1A (Homo sapiens) [18] and 1.72 in [19]. The z-score is 1.74 in test [7]; -1.24 (inactive) in [9]; -7.34 (inactive) in test [11]; -0.701 (inactive) in [12]; 8.03 (active) in test [13]; -1.2 (inactive) in [14].
Consider `COCCCNC(=O)[C@@]1(Cc2ccccc2N=[N+]=[N-])N=C(c2ccc(OCCCO)cc2)O[C@H]1c1ccccc1`, for which the composite z-score in test [1] was 2.18; in test [2] it was 1.21; in test [3] it was 0.854; in test [4] it was 0.776; in [5], 1.46; in test [6] it was 1.03. Besides, the composite z-score in the test on Lefty1 is 0.256; in test [8], 0.759; in [10], 1.51; in test [15] it was -0.459; in [16] it was 0.0589; with Torsin-1A (Homo sapiens) [17] it was 3.67. The composite z-score amounted to 3.61 with Torsin-1A (Homo sapiens) [18] and 0.55 in [19]. In addition, the z-score in [7] was 0.624; in test [9], -0.97 (inactive); in [11], -4.36 (inactive); in test [12], -1.31 (inactive); in [13] it was 0.558 (inactive); in [14] it was -0.472 (inactive).
Turning to `COCCOC(=O)N1C(=O)[C@@]2(c3cc(C#CC4=CCCCC4)ccc31)[C@H](c1ccc(OCCO)cc1)N1[C@H](c3ccccc3)[C@H](c3ccccc3)OC(=O)[C@H]1[C@@H]2C(=O)NC[C@H](O)c1ccccc1`, the composite z-score in test [1] was found to be 0.392; in [2] it was 1.16; in test [3], 0.499; in test [4], 0.295; in test [5], 1.48; in test [6], 1.82. In addition, the composite z-score was 1.65 in the test with Lefty1; -0.127 in test [8]; 0.552 in test [10]; 0.785 in test [15]; 0.801 in [16]; 0.818 with Torsin-1A (Homo sapiens) [17]. Further, the results for the composite z-score (in the test with Torsin-1A (Homo sapiens) [18]; in test [19]) were 0.51 and 1.85, respectively. Further, the z-score was -1.4 in test [7]; -2.06 (inactive) in [9]; -2.18 (inactive) in test [11]; 0.698 (inactive) in [12]; 0.354 (inactive) in test [13]; -0.224 (inactive) in [14].
Turning to `CCOC(=O)C1=CC[C@@H](c2ccccc2C(F)(F)F)N(S(=O)(=O)c2ccc(C)cc2)[C@H]1c1ccc(C#N)cc1`, the composite z-score in test [1] was 0.915; in test [2], 1.15; in [3], -0.0446; in test [4], 0.647; in test [5], 0.507; in test [6] it was 0.437. Also, the composite z-score in the test on Lefty1 is -0.0373; in test [8] it was 1.08; in [10] it was 0.125; in test [15] it was 1.11; in test [16], 0.367; in the test with Torsin-1A (Homo sapiens) [17], 0.502. Further, the composite z-score in the test with Torsin-1A (Homo sapiens) [18] turned out to be 0.512; in [19], 0.494. Also, the z-score was -1.92 in test [7]; 1.47 (inactive) in test [9]; -1.96 (inactive) in test [11]; -0.29 (inactive) in [12]; -0.676 (inactive) in [13]; 0.465 (inactive) in test [14].
As for `NC(=O)NCC#Cc1ccc2c(c1)[C@]1(C(=O)N2)[C@H](C(=O)NC[C@H](O)c2ccccc2)[C@H]2C(=O)O[C@H](c3ccccc3)[C@H](c3ccccc3)N2[C@@H]1c1ccc(OCCO)cc1`, the composite z-score is -0.0888 in test [1]; 1.05 in [2]; -0.0193 in test [3]; 0.829 in test [4]; 1.29 in test [5]; 0.177 in test [6]. Further, the composite z-score in the test with Lefty1 is -0.0126; in [8], 0.915; in test [10], 0.496; in [15], 0.661; in [16] it was 0.185; in the test with Torsin-1A (Homo sapiens) [17], -0.0075. For the same compound, the composite z-score is -0.002 with Torsin-1A (Homo sapiens) [18] and 0.728 in [19]. Besides, the z-score in test [7] was -0.303; in test [9] it was -1.9 (inactive); in [11], 0.546 (inactive); in test [12], -0.223 (inactive); in test [13], -0.698 (inactive); in [14], -0.535 (inactive).
With `O=C(NCCCCCNC(=O)/C(Cc1ccccc1)=N/O)OCc1ccccc1`, the composite z-score in test [1] was determined as 0.0971; in test [2], 0.0944; in test [3], 0.433; in [4], 0.106; in test [5], 0.27; in test [6] it was 0.003. Further, the composite z-score with Lefty1 was 0.289; in test [8], -0.0398; in test [10], -0.211; in test [15], 0.153; in test [16], -0.245; with Torsin-1A (Homo sapiens) [17] it was 0.847. For the same compound, the composite z-score in the test with Torsin-1A (Homo sapiens) [18] was -0.013; in [19] it was -0.103. Moreover, the z-score in test [7] was 0.552; in [9] it was 0.209 (inactive); in test [11], -1.82 (inactive); in test [12], -1.37 (inactive); in [13] it was 3.77 (inactive); in test [14], -1.44 (inactive).
Regarding `C=C(C(=O)CC[C@@H](OC(C)=O)c1ccc(CO)o1)C(C)C`, the composite z-score in test [1] is 0.922; in test [2], -0.218; in test [3], -0.26; in test [4], 0.454; in test [5] it was 1.33; in test [6] it was 1.49. Moreover, the composite z-score is 1.59 with Lefty1; -0.0963 in test [8]; 0.911 in [10]; 0.0155 in [15]; -0.0427 in [16]; -0.427 with Torsin-1A (Homo sapiens) [17]. Also, the composite z-score was -0.0059 in the test with Torsin-1A (Homo sapiens) [18] and 1.91 in test [19]. Besides, the z-score in test [7] was -0.246; in test [9] it was -1.76 (inactive); in [11], 1.18 (inactive); in test [12], -0.947 (inactive); in test [13], 0.275 (inactive); in test [14], 2.17 (inactive).
`C[N+](C)(C)CCCCCCNC(=O)[C@H]1C[C@H]2C(=O)NCC(=O)N2[C@H]1c1ccc(O)cc1`: the composite z-score in test [1] is 2.46; in test [2], 0.996; in test [3], -0.0037; in test [4], 0.211; in test [5], 1.37; in [6], 1.67. The composite z-score was 1.59 in the test on Lefty1; 0.195 in test [8]; 0.119 in test [10]; -0.337 in [15]; -0.354 in test [16]; 0.261 in the test with Torsin-1A (Homo sapiens) [17]. Moreover, the composite z-score with Torsin-1A (Homo sapiens) [18] is 0.349; in [19], 2.09. Moreover, the z-score in [7] is -1; in test [9], 0.836 (inactive); in [11] it was -0.274 (inactive); in test [12], 0.0567 (inactive); in test [13], -1.35 (inactive); in test [14] it was 0.444 (inactive).
